Source: PubChem BioAssay (NCATS)
Inconclusive results are not listed. Activity calls are given as the source filed them. Calls follow the shape of the dose curve; as a rule, active = well fitted curve in the direction sought with a large enough effect; inconclusive = small, poorly fitted or top-dose-only effect, or another doubt; inactive = no such curve, though single readings can be large; an effect the other way counts as inactive or inconclusive.

Tests used:
[1] = Panc-1005 Cancer Cell Toxicity qHTS against the NCATS CANVASS Library (AID 1347349); also: nearly all actives have a fitted effect of over 60% in size; also: potency is read from the fitted curve at half-maximal effect
Summary of the method: (§1)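 Per well, 1000 cells; exposure 72 h with compound at 11 final concentrations; readout CellTiter-Glo luminescence.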

[2] = SW1088 Cancer Cell Toxicity qHTS against the NCATS CANVASS Library (AID 1347350); also: nearly all actives have a fitted effect of over 75% in size; also: potency is read from the fitted curve at half-maximal effect
Summary of the method: as §1

[3] = COV-362 Cancer Cell Toxicity qHTS against the NCATS CANVASS Library (AID 1347352); also: potency is read from the fitted curve at half-maximal effect
Summary of the method: (§2)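 qHTS cytotoxicity: compounds tested in 11 concentrations on 1000 seeded cells per well over 72 h; bortezomib served as control; signal from CellTiter-Glo luminescence.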

[4] = A2780 Cisplatin Sensitive Ovarian Cancer Cell Toxicity qHTS against the NCATS CANVASS Library (AID 1347353); also: nearly all actives have a fitted effect of over 60% in size; also: potency is read from the fitted curve at half-maximal effect
Summary of the method: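 Seventy-two-hour exposure of cisplatin-sensitive A2780 ovarian cells to an 11-concentration qHTS series; cytotoxicity is inferred from loss of ATPLite luminescence. Bortezomib titration served as positive control.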

[5] = UWB1.289-WTBRCA1 Cancer Cell Toxicity qHTS against the NCATS CANVASS Library (AID 1347354); also: potency is read from the fitted curve at half-maximal effect
Summary of the method: as §2

[6] = tested on: NAD(P)H diaphorase (Clostridium kluyveri); assay: Diaphorse counterscreen qHTS: Assay Interference Panel against the NCATS CANVASS Library (AID 1347362)
Summary of the method: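 Clostridium kluyveri diaphorase in PBS with 0.01% Tween-20 was preincubated 15 min at room temperature in the dark with compounds (11-point series). Resorufin fluorescence (ex 525/20, em 598/25) was read 5 min after adding resazurin/NADH.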

[7] = KB-8-5-11 Cancer Cell Toxicity qHTS against the NCATS CANVASS Library (AID 1347364); also: nearly all actives have a fitted effect of over 75% in size; also: potency is read from the fitted curve at half-maximal effect
Summary of the method: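 Natural products were titrated in 11 points onto KB-8-5-11 cells, 500 per well, and cytotoxicity was scored from CellTiter-Glo luminescence after 72 hr culture.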

[8] = qHTS for Hypoxia signaling pathway (HIF-1) agonists against the NCATS CANVASS Library (AID 1347375)
Summary of the method: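 Inducers of HIF-1 signaling were detected in ME-180 cells bearing an HRE-driven beta-lactamase reporter after 17 h compound exposure. Activity came from CCF4-AM FRET emission ratio (460/530 nm) in qHTS format.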

[9] = DH5-alpha competent E. coli microbial cell viability qHTS against the NCATS CANVASS Library (AID 1347377); settings: outcome: dose series up to 46.1 µM unless noted
Summary of the method: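 Cell viability of competent DH5-alpha E. coli is scored from ATP content by luminescence. Cells sit overnight at 37C with compound across an 11-point concentration series.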

[10] = qHTS for H2AX Agonists against the NCATS CANVASS Library (AID 1347378);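 also: phospho-H2AX S139 level in CHO-K1 lysates by TR-FRET emission ratio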; also: potency is read from the fitted curve at half-maximal effect
Summary of the method: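 Signal is the 665/620 nm emission ratio from europium cryptate and d2 antibody pair, rising with S139-phosphorylated H2AX. CHO-K1 cells saw test agents for 3 hr at 37C; detection ran 24 hr at room temperature.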

[11] = qHTS for Inflammasome Signaling Inhibitors: IL-1-beta AlphaLISA screen against the NCATS CANVASS Library (AID 1347379);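 also: human THP-1 cells primed with LPS then triggered with ATP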
Summary of the method: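 Human THP-1 cells were pretreated 1 hr at 37 °C with compounds (up to 57.5 uM final), then stimulated with LPS (250 ng/mL final) and ATP (1.25 mM final). Secreted IL-1B was read by AlphaLISA after 16 hr.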

[12] = Cytotoxicity qHTS for assessment of Hepg2 cells membrane integrity screened against the NCATS CANVASS Library (AID 1347387)
Summary of the method: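 Fluorescence proportional to lysed-cell number, from LDH leaking out of HepG2 cells exposed 5 hr at 37C to 0.59 nM - 46 uM compound (11-point qHTS), is measured after 10 min with CytoTox-ONE.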

[13] = qHTS assay for small molecule disruptors of mitochondrial membrane potential screened against the NCATS CANVASS Library (AID 1347389); also: nearly all actives have a fitted effect of over 60% in size; also: potency is read from the fitted curve at half-maximal effect
Summary of the method: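 Compounds tested in 11-point qHTS series on HepG2 cells for 1 hr; membrane-potential dye added for 30 min at 37C. Lower red-to-green ratio indicates loss of potential.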

[14] = Secretion counterscreen for inhibitors of the SERCaMP assay screened against the NCATS CANVASS Library (AID 1347390);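 also: light from luciferase secreted into medium read as a measure of general secretion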; also: potency is read from the fitted curve at half-maximal effect
Summary of the method: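 Natural products are titrated in an 11-point series up to 77 uM onto SH-SY5Y-GLuc STOP cells for 20 h. Secreted reporter activity is measured as coelenterazine-driven luminescence, with Brefeldin A on each plate.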

[15] = qHTS for activators of Nrf2/ARE signaling pathway screened against the NCATS CANVASS Library (AID 1347391); also: nearly all actives have a fitted effect of over 60% in size; also: potency is read from the fitted curve at half-maximal effect
Summary of the method: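 Cells carrying an ARE-driven beta-lactamase reporter (HepG2 background) are dosed for 16 h, then stained with CCF4. Cell viability in the same wells is measured by CellTiter-Glo luminescence.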

[16] = qHTS for activators of dead-cell proteases activity screened against the NCATS CANVASS Library (AID 1347392);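 also: luminescence from protease leaking out of membrane-damaged cells cleaving impermeant substrate; rising signal means more cytotoxicity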
Summary of the method: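 HepG2 cells (2000/well) attached 18 h at 37C, then exposed 5 h to compounds (11-point qHTS). Dead-cell protease activity read as luminescence from cell-impermeant AAF-aminoluciferin substrate after 15 min at room temperature.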

[17] = qHTS for inhibitors of ER calcium dysfunction: SERCaMP assay screened against the NCATS CANVASS Library (AID 1347393); also: nearly all actives have a fitted effect of over 40% in size; also: potency is read from the fitted curve at half-maximal effect
Summary of the method: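 qHTS in SH-SY5Y reporter cells: 16 h compound pretreatment, 4 h thapsigargin, then secreted Gaussia luciferase measured by luminescence.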

[18] = Vero-766 cells viability qHTS against the NCATS CANVASS Library: Counterscreen for Zika virus inhibition assay (AID 1347394); also: nearly all actives have a fitted effect of over 60% in size; also: potency is read from the fitted curve at half-maximal effect
Summary of the method: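 Counterscreen for toxicity: Vero 766 cells exposed 72 h to an 11-point compound series, viability by CellTiter-Glo.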

[19] = qHTS for inhibitors of Wild type Zika virus screened against the NCATS CANVASS Library (AID 1347396); also: potency is read from the fitted curve at half-maximal effect
Summary of the method: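 Using ATP-based luminescence (CellTiter Glo), this screen scores rescue of Vero 766 cells from wild-type Zika killing at 72 h post-infection. Compounds are tested in a concentration series.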

[20] = G06 Cancer Cell Toxicity qHTS against the NCATS CANVASS Library (AID 1347368)
Summary of the method: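 Cytotoxicity toward canine glioma G06 cells is scored from cellular ATP via luminescence after 72 hr compound exposure at 500 cells/well.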

Measured: Potency

CO[C@@H]1[C@H](O)[C@@H](C)O[C@@H](OC[C@H]2/C=C/C=C/C(=O)C(C)C[C@H](C)C(O[C@@H]3O[C@H](C)CC4(OC(=O)O[C@@H]4C)C3O)[C@@H](C)/C=C/C(=O)OC2C)[C@@H]1OC (stereo partly specified)
active: [15] 14.8 µM | [17] 15.3 µM
not listed: [20]
inactive: all other assays above

CC(C)=CCC[C@@H](C)[C@@H]1CC[C@@]2(C)C[C@H]3C(C)=CC(=O)[C@@H]3/C(C=O)=C\C[C@H]12
inactive: [6] | [9] | [10] | [12] | [15] | [16] | [17]
active: [1] 7.49 µM | [2] 2.66 µM | [3] 11.8 µM | [4] 3.72 µM | [5] 10.6 µM | [7] 10.5 µM | [20] 16.6 µM | [11] 17.2 µM | [18] 20.9 µM

CO[C@@H]1C[C@@H](C[C@H]2CC[C@H](C)[C@H]([C@@H](C)C(=O)O)O2)O[C@]2(O[C@](C)([C@H]3CC[C@@](C)([C@@H]4O[C@@H]([C@H]5O[C@](C)(O)[C@H](C)C[C@@H]5C)C[C@@H]4C)O3)C[C@H]2C)[C@@H]1C
inactive: [10] | [12] | [15] | [16] | [17]
active: [1] 3.75 µM | [2] 0.0168 µM | [3] 4.72 µM | [4] 0.0372 µM | [5] 9.41 µM | [7] 5.9 µM | [20] 0.132 µM | [11] 5.44 µM | [13] 18.6 µM | [14] 0.484 µM | [18] 4.67 µM | [19] 1.04 µM

C=C1C(=O)O[C@H]2C[C@H](C)[C@@H]3CC(=O)C(C)=C3[C@H](O)[C@H]12
inactive: [2] | [6] | [19]
active: [1] 18.8 µM | [4] 2.96 µM | [20] 7.43 µM | [10] 17.2 µM | [11] 10.9 µM | [14] 34.3 µM | [17] 1.72 µM

CC12C[C@]3(O)O[C@@H](O1)[C@]1(COC(=O)c4ccccc4)[C@@H]3CC21OC1OC(CO)C(O)C(O)C1O (stereo partly specified)
not listed: [14] | [17] | [20]
inactive: all other assays above

O=C1c2c(O)cc(O)cc2O[C@@H](c2ccc(O)cc2)[C@@H]1c1c(O)cc(O)c2c(=O)cc(-c3ccc(O)c(O)c3)oc12
not listed: [9] | [13] | [20]
inactive: all other assays above
